Shown are actives, neighbours in structure and some others; about 1.9% of the full set was active somewhere.
CaV13 ICDI inh: Primary screen for inhibitors of IQ motif and Ca2+-dependent inactivation inhibitor domain binding in CACNA1D, Förster resonance energy transfer in living cells, … | AID 743397 | inhibition, % at 12.3 µM | actives 0.098% (n = 340,000) | HEK cells, CFP/YFP FRET ICDI-IQ, plate reader, 10 min; percent FRET-ratio fall versus neutral wells;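 active means mean replicate inhibition of at least 30% and at least 1% of replicates passing that level; inconclusive means only one of the two criteria is met; inactive means neither criterion is met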;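 further: 0% = median of the neutral control wells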
ATG4B inhibitor: ATG4B protease inhibitors, primary screen, biochemical, fluorescence, uHTS; Cysteine protease ATG4B (Homo sapiens), Q9Y4P1; ATG4B cleavage of LC3-PLA2, NBD-HPC fluorescence, 1 h; inhibition, % at 8.33 µM; actives 0.51% (n = 340,000); AID 504462, 2011; in the data active means inhibition above about 40%
Glyco luc inh: increase of ERlucT glycosylation luciferase signal, primary screen, N-linked glycosylation inhibitor project, D54 ERlucT cells, luminescence, set 2; D54 ERlucT glycosylation luciferase reporter, 24 h; percent of 100 nM tunicamycin response; AID 588692, 2011; actives 0.23% (n = 360,000); reporter increase, % at 12.5 µM;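 active means mean luciferase reporter signal, scaled so untreated is 0 and the glycosylation-blocking control 100, at or above a set limit in every replicate; inconclusive means mean reaches the limit but not every replicate does; inactive means mean below the limit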;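 further: luciferase carries N-glycosylation sites so blocking glycosylation raises the light; 0% = median of neutral control wells and 100% = median of 100 nM tunicamycin wells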
Pemphigus Ab inh: inhibitors of pemphigus antibody binding to DSG3, primary screen, biochemical, bead-based, flow cytometry, scFv-GFP. DSG3-coupled beads, scFv-anti-DSG3-GFP binding; stronger effect = lower value. binding (percent of control), % at 10 µM. actives 0.48% (n = 310,000). AID 588358, 2011;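 active means binding more than 3 SD below its plate's average and above zero; inconclusive means below that plate limit but binding exactly zero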;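 further: hits lower antibody fragment binding to DSG3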
Vif inh: HIV Vif self-association inhibitors, primary screen, imaging, HEK293T, single point | HEK293T cells, Vif self-association by quenched fluorescence, 24 h | inhibition, % at 7.49 µM | actives 0.35% (n = 340,000) | AID 602346, 2012; in the data active means inhibition above about 50%, passing the limit was not always enough; inconclusive means no clear call, values can overlap the other calls; inactive means below about 31%
NSD2 HMT inh: NSD2 histone methyltransferase inhibitors, primary screen, biochemical, AlphaScreen, single concentration, set 2; Histone-lysine N-methyltransferase NSD2 (Homo sapiens), O96028; NSD2 peptide methylation, 120 min; inhibition, % at 12.5 µM; actives 0.54% (n = 310,000); AID 743445, 2014
ATG4B confirm: ATG4B protease inhibitors, retest, confirmation, biochemical, fluorescence, single concentration; shares compounds with ATG4B inhibitor; ATG4B protease fluorescent substrate cleavage assay; inhibition, % at 8.33 µM; actives 92% (n = 320); AID 504757, 2011; in the data active means inhibition above about 39%
PLA2 counter: PLA2 enzyme inhibition, counter-screen for ATG4B inhibitor project, biochemical, single concentration, uHTS hits; shares compounds with ATG4B inhibitor; purified PLA2, NBD-C6-HPC fluorescence, 45 min; inhibition, % at 8.33 µM; actives 66% (n = 1,600)
An asterisk follows results filed as active; ? = inconclusive; / = no result given. Unless noted, no stated cut-off is given here; in the data, active means inhibition above about 50%; inactive means the rest.

SMILES | CaV13 ICDI inh | ATG4B inhibitor | Glyco luc inh | Pemphigus Ab inh | Vif inh | NSD2 HMT inh | PLA2 counter | others
COc1ccccc1N1CCN(C(=O)c2ccc(N(C)S(=O)(=O)c3ccccc3)cc2)CC1 | -7 | -3 | -2 | / | -7 | 9 | /
COc1ccccc1/C=C1\SC(=O)N(CC(=O)NCCCn2ccnc2)C1=O | -7 | 2 | 3 | 100 | -6 | 5 | /
CCc1ccc(N(CC(=O)Nc2ccccc2C(=O)N2CCOCC2)S(C)(=O)=O)cc1 | -3 | 8 | 1 | 102 | -2 | 0 | /
Fc1ccc2[nH]c3c(NCc4ccccc4)ncnc3c2c1 | -5 | 50* | 3 | 89 | -8 | / | 65*
O=C(O)c1cc(-c2ccc(-c3c(-c4ccc5c(c4)OCO5)noc3-c3ccsc3)cc2)nc2ccccc12 | -5 | 62* | 3 | 103 | -11 | / | 34 | ATG4B confirm=18
O=C(O)c1cc(O)c2c(c1)[C@@H]([C@H]1c3cc(C(=O)O)cc(O)c3C(=O)c3c(O[C@@H]4O[C@H](CO)[C@@H](O)[C@H](O)[C@H]4O)cccc31)c1cccc(O[C@@H]3O[C@H](CO)[C@@H](O)[C@H](O)[C@H]3O)c1C2=O | / | 47* | / | / | / | / | -12
Cc1ccc(NC(=S)NCc2ccccc2)cc1[N+](=O)[O-] | -4 | 54* | -9 | / | -1 | 1 | 63*
COc1ccc(/C=C/c2onc(C)c2S(=O)(=O)N2CCC(C(=O)N3CCCCCC3)CC2)cc1 | -2 | 40* | -4 | 102 | -8 | 2 | 65*
CCCC(=O)C1=C(O)C(C(=O)OC)C(C)(C)CC1=Nc1ccccc1 (stereo not drawn) | / | 7 | 0 | / | -2 | 1 | /
O=C(O)c1ccccc1NC(c1ccccc1)c1ccc(Cl)cc1 (stereo not drawn) | -3 | 85* | -2 | 98 | -10 | 5 | 87*
C=Cc1ccc(COC(=O)c2cn(CC)c3nc(C)ccc3c2=O)cc1 | -5 | 40* | 0 | 99 | 0 | -2 | 49
COc1ccc(O)c(C(=O)c2cnn(C(=O)c3ccc(C)cc3)c2)c1 | -6 | 0 | -3 | 100 | 4 | 0 | /
Cc1ccc(S(=O)(=O)C2C(=O)N(C)C3(C)CC2c2ccccc2O3)cc1C (stereo not drawn) | -2 | 79* | 0 | 102 | -1 | -3 | 85*
CC1(c2ccc(NC(=O)c3ccccc3F)cc2)CC1(Cl)Cl (stereo not drawn) | -21 | 57* | -3 | 102 | -5 | -2 | 67*
O=C(O)CCC(=O)N1CCN(S(=O)(=O)c2ccc3ccccc3c2)CC1 | -3 | 3 | 0 | 112 | -1 | 10 | /
Cn1c(-c2ccc3c(c2)OCO3)cnc1NCc1cccc(Cl)c1 | / | 52* | 0 | 104 | 2 | / | 58*
Cc1ccc(F)c(S(=O)(=O)NC(=O)C2(C)CCN2C(=O)CCc2ccccc2)c1 (stereo not drawn) | -9 | / | 1 | / | 2 | -2 | /
COC(=O)c1ccc(CSc2nc3c(c(=O)n2-c2ccc(F)cc2)SCC3)o1 | / | 48* | 3 | 92 | 14 | 2 | 50
CC1=Nc2cc(C(=O)N3CCCCC3)ccc2Sc2ccc(C)cc21 | -3 | 52* | -1 | 98 | 7 | 8 | 49
Cc1ccc2c(c1)c1c(n2C)C(C(N)=O)CCC1 (stereo not drawn) | -5 | 62* | 2 | 107 | 0 | 1 | 69*

Source: PubChem (several laboratories)
